For 36 compounds, composite z-score results are on record in PubChem BioAssay.

Chain of Torsin-1A (Homo sapiens) (O14656 whole entry, looked up): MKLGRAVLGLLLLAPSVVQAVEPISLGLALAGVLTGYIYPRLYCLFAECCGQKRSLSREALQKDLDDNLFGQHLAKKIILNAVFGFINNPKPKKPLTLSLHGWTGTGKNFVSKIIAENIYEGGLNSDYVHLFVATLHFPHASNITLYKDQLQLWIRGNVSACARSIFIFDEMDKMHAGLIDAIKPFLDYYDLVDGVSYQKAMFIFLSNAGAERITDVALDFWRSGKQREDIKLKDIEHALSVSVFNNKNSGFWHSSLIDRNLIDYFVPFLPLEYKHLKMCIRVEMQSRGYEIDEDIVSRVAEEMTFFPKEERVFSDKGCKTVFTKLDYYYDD

The assay concerns the target Torsin-1A (Homo sapiens) (UniProt O14656). Put plainly: small-molecule binders of mutant TOR1A in lysate, primary screen, cell lysate, small-molecule microarray, COS7 lysate, 635/667 nm fluorescence (AID 1150).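 Further: score pools 667 nm emission and signal to noise measuring lysate protein binding.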 The note with it: COS7 hTOR1A mutant lysate, 635 nm fluorescence, higher = more signal.
In the case of `CON=C(C)CCC(=O)OC[C@H]1O[C@H](C#Cc2ccccc2)C=C[C@@H]1Oc1ccc(C)cc1`, the composite z-score was -0.0451.
As for `CC(C)(C)N1C(=O)[C@H]2[C@H]3[C@H](O)[C@H](O)CC(=NOC[C@@H](O)COCc4ccco4)[C@@H]3CC[C@H]2C1=O`, the figure is 0.275.
The figure for `CO[C@@H]1[C@H](O)CO[C@H]1C=Cc1ccccc1` is 0.0143; for `CCN1C(=O)[C@H]2[C@H]3[C@H](O)[C@H](O)CC(=NOCC[C@@H]4C=C[C@H](OC(C)=O)[C@@H](COC(C)=O)O4)[C@@H]3CC[C@H]2C1=O` it is 0.296.
As for `CO[C@@H](C1CCCCC1)[C@@H](C)[C@H](OCc1cccc(Br)c1)[C@@H](C)CO`, the figure is 0.467.
`CCOC(=O)CCN1C(=O)[C@H]2[C@H]3[C@H](O)[C@H](O)CC(=NOCC(C)C)[C@@H]3CC[C@H]2C1=O` returned a composite z-score of 2.77.
The figure for `CCOC(=O)CCN1C(=O)[C@H]2[C@H]3[C@H](O)[C@H](O)CC(=NO[C@@H]4O[C@H](CO)[C@@H](O)[C@H](O)[C@H]4O)[C@@H]3CC[C@H]2C1=O` is 1.12.
As for `CO[C@H]1COC(=O)CC=C[C@@H](C)COC(=O)[C@H]2CCCN2C(=O)CC=C[C@H]1C`, the figure is 2.95.
The figure for `CCOC(=O)[C@H](Cc1ccccc1)NC(=O)CCC1CC(OC(=O)NCc2cccc3ccccc23)CC2(CCCC(COC(=O)NCCc3ccccc3OC)O2)O1` (stereo partly specified) is 0.0946; for `Cc1ccc(S(=O)(=O)N[C@@H]2COC(=O)CC=C[C@@H](C)[C@H](NS(=O)(=O)c3ccc(C)cc3)COC(=O)[C@H](C)NC(=O)CC=C[C@H]2C)cc1` it is 0.0835; for `CCN1C(=O)[C@H]2[C@H]3[C@H](O)[C@H](O)CC(=NOCC=C(C)CCC=C(C)C)[C@@H]3CC[C@H]2C1=O` it is 0.981.
Consider `O=C1[C@H]2[C@H]3[C@H](O)[C@H](O)CC(=NOC[C@@H](O)COCc4ccco4)[C@@H]3CC[C@H]2C(=O)N1Cc1ccccc1`, for which the composite z-score turned out to be 1.92.
As for `O=C1[C@H]2CCn3c(=O)n(-c4ccccc4)c(=O)n3[C@H]2[C@H](O)[C@@H]2O[C@H]12`, the figure is 0.109; as for `CON=C[C@@H](OC)[C@H](C)C=CCC(=O)OC`, -0.0215; as for `CC(C)=CCCC(C)=CCON=C1C[C@@H](O)[C@@H](O)[C@@H]2[C@@H]3C(=O)N(Cc4ccc5c(c4)OCO5)C(=O)[C@@H]3CC[C@@H]12`, 0.606.
As for `CC(=O)OC[C@H]1O[C@H](CC=NO[C@@H](C)c2cc(-c3c(C)cc(C)cc3C)no2)C=C[C@@H]1OC(C)=O`, the figure is -0.31.
The figure for `COc1ccc(-c2cnnc(CCCn3ccnc3-c3ccccc3)n2)cc1` is 1.52; for `O=C1C2=CC[C@H]3C(=O)N(c4ccc(F)cc4F)C(=O)[C@H]3[C@H]2[C@H](O)[C@@H]2O[C@H]12` it is 0.308; for `COC(=O)CC=C[C@@H](C)[C@@H](C=NOC[C@@H](O)COCc1ccco1)OC` it is 2.69.
The compound `COC(=O)[C@H](C)NC(=O)CCC1CC(OC(=O)NCc2cccc3ccccc23)CC2(CCCC(COC(=O)NCCCN3CCCC3=O)O2)O1` (stereo partly specified) came in with a composite z-score of 0.745.
The figure for `CCOC(=O)[C@H](CC(C)C)NC(=O)CCC1CC(OC(=O)NCc2ccc3c(c2)OCO3)CC2(CCCC(COC(=O)NCCc3ccccc3OC)O2)O1` (stereo partly specified) is 0.582; for `CO[C@@H](C(C)C)[C@@H](C)C1OC(=O)CC1O` (stereo partly specified) it is -0.0794.
The figure for `Cc1ccc(C(C)C)n1C(=O)OC(C)(C)C` is 0.196.
The figure for `CCOC(=O)[C@H](Cc1ccccc1)NC(=O)CCC1CC(OC(=O)NCc2ccc3c(c2)OCO3)CC2(CCCC(COC(=O)NCCOc3ccccc3)O2)O1` (stereo partly specified) is 0.184; for `CSCC[C@@H]1NC(=O)CC=C[C@@H](C)COC(=O)[C@H](C)COC1=O` it is 3.77.
`CO[C@H]1COC(=O)CCC[C@H](C)[C@@H](OC)COC(=O)CC=C[C@@H]1C`: the composite z-score was 0.861.
As for `CC(C)[C@@H](OCc1ccccc1)[C@H](C)C=NO[C@@H](C)c1cn([C@H](CO)Cc2ccccc2)nn1`, the figure is 0.441; as for `CCN1C(=O)[C@H]2[C@@H]3C(=CC[C@H]2C1=O)C(=O)[C@H]1O[C@H]1[C@H]3O`, 0.348.
Regarding `CC(C)=CCCC(C)=CCON=C1C[C@@H](O)[C@@H](O)[C@@H]2[C@@H]3C(=O)N(C4CCCCC4)C(=O)[C@@H]3CC[C@H]12`, the composite z-score came out at 0.159.
As for `C=CC[C@@H]1C=C[C@H](ON=C[C@@H](NS(=O)(=O)c2ccc(C)cc2)[C@H](C)C=CCC(=O)OC)[C@@H](CO)O1`, the figure is 0.634; as for `COC(=O)[C@H](C)NC(=O)CCC1CC(OC(=O)NCCc2ccc(F)cc2)CC2(CCCC(COC(=O)NCCOc3ccccc3)O2)O1` (stereo partly specified), 0.379; as for `CO[C@@H]1COC(=O)[C@H](COCc2ccccc2)NC(=O)CC=C[C@@H](C)[C@H](OC)COC(=O)[C@@H](C)NC(=O)CC=C[C@H]1C`, 0.544.
For the compound `CC(CCC(=O)OC[C@H]1O[C@H](C#Cc2ccccc2)C=C[C@@H]1Oc1ccc(C)cc1)=NOC[C@@H](C)[C@H](OCc1ccccc1)C(C)C`, the composite z-score is -0.28.
The figure for `COC(=O)[C@H](C)NC(=O)CC=C[C@@H](C)[C@@H]1C=C[C@H](O)[C@@H](CO)O1` is 0.394.
Regarding `C=CC[C@@H]1C=C[C@H](ON=C(C)CCN2CCCc3nc(C)c(C)cc32)[C@@H](CO)O1`, the composite z-score turned out to be 2.07.
`O=C1C=C[C@@H](O)[C@@H]2[C@@H]3C(=O)N(Cc4ccccc4)C(=O)[C@@H]3CC[C@@H]12` came in with a composite z-score of 0.376.
